Measured values as given in PubChem BioAssay (NCI).
Values joined by “and” are separate entries in the source; they are usually repeats but may differ in a detail not shown here. Equal values may be shown once. Compounds without any hit were thinned out: in the full panel of roughly 83,000, 20% have a hit.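 Values shown are percent growth following 48 h exposure of cells in 96-well plates to a single concentration of compound; below 10 was considered active.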 Active and inactive are the calls of the source. Where a SMILES comes first, the peptide text is derived from it.

What was measured:
Assay in all cases: NCI-60 one-dose screen, 48 h (100 = growth as untreated, 0 = no growth, -100 = all killed)
NCI-H23 lung = conditions: 10 µM unless noted
NCI-H226 lung = conditions: 10 µM unless noted
NCI-H322M lung = conditions: 10 µM unless noted
HOP-62 NSCLC = conditions: 10 µM unless noted
NCI-H460 lung = conditions: 10 µM unless noted
HOP-92 NSCLC = conditions: 10 µM
NCI-H522 lung = conditions: 10 µM
A549/ATCC NSCLC = conditions: 10 µM unless noted
786-0 renal = conditions: 10 µM unless noted
COLO 205 colon = conditions: 10 µM unless noted
DU-145 prostate = conditions: 10 µM unless noted
K-562 leukemia = conditions: 10 µM unless noted
MALME-3M melanoma = conditions: 10 µM unless noted
MDA-MB-231 breast = conditions: 10 µM unless noted
RXF 393 renal = conditions: 10 µM unless noted
SF-268 CNS = conditions: 10 µM unless noted
SF-295 CNS = conditions: 10 µM unless noted
SF-539 CNS = conditions: 10 µM unless noted
UACC-257 melanoma = conditions: 10 µM unless noted
M14 melanoma = conditions: 10 µM unless noted

Measured: growth

Cc1cc(-c2ccc(N=Nc3ccc4c(S(=O)(=O)O)cc(S(=O)(=O)O)c(N)c4c3O)c(C)c2)ccc1N=Nc1ccc2c(S(=O)(=O)O)cc(S(=O)(=O)O)c(N)c2c1O
inactive: NCI-H23 lung 81.7% | NCI-H226 lung 89.2% | NCI-H322M lung 119% | HOP-62 NSCLC 95.7% | NCI-H460 lung 111% | HOP-92 NSCLC 67.1% | NCI-H522 lung 85.6% | A549/ATCC NSCLC 92.7% | 786-0 renal 101% | COLO 205 colon 111% | DU-145 prostate 105% | K-562 leukemia 90.8% | MALME-3M melanoma 107% | MDA-MB-231 breast 110% | RXF 393 renal 101% | SF-268 CNS 102% | SF-295 CNS 93.7% | SF-539 CNS 90.8% | UACC-257 melanoma 105% | M14 melanoma 118%

Nc1cc(N)c(N)cc1N
inactive: NCI-H226 lung 93.9% | NCI-H322M lung 107% | HOP-62 NSCLC 58.3% | NCI-H460 lung 96.8% | A549/ATCC NSCLC 88.1% | 786-0 renal 51.7% | COLO 205 colon 95.7% | DU-145 prostate 109% | MALME-3M melanoma 62% | MDA-MB-231 breast 89.6% | RXF 393 renal 51.3% | SF-268 CNS 74.2% | SF-295 CNS 87.8%
active: NCI-H23 lung -66% | NCI-H522 lung -80.9% | K-562 leukemia 9.58% | SF-539 CNS -3.2% | UACC-257 melanoma -46.4%

CN1CNC(=O)NC1
inactive: NCI-H23 lung 106% and 99.9% | NCI-H226 lung 98.4% and 86.1% | NCI-H322M lung 120% and 92.3% | HOP-62 NSCLC 108% and 103% | NCI-H460 lung 103% and 108% | HOP-92 NSCLC 94.1% and 95.6% | NCI-H522 lung 91.2% and 90% | A549/ATCC NSCLC 110% and 93.8% | 786-0 renal 108% and 112% | COLO 205 colon 110% and 121% | DU-145 prostate 118% and 106% | K-562 leukemia 112% and 86% | MALME-3M melanoma 120% and 96% | MDA-MB-231 breast 119% and 102% | RXF 393 renal 102% and 106% | SF-268 CNS 111% and 103% | SF-295 CNS 96.5% and 104% | SF-539 CNS 111% and 98.4% | UACC-257 melanoma 111% and 86.9% | M14 melanoma 97.2% and 106%

CC1CCC(C(C)C)C(NNC(N)=O)C1 (stereo unspecified)
inactive: NCI-H23 lung 106% | NCI-H226 lung 102% | NCI-H322M lung 102% | HOP-62 NSCLC 100% | NCI-H460 lung 104% | HOP-92 NSCLC 91.5% | NCI-H522 lung 94.9% | A549/ATCC NSCLC 89.7% | 786-0 renal 106% | COLO 205 colon 110% | DU-145 prostate 106% | K-562 leukemia 101% | MALME-3M melanoma 110% | MDA-MB-231 breast 97.5% | RXF 393 renal 101% | SF-268 CNS 106% | SF-295 CNS 103% | SF-539 CNS 110% | UACC-257 melanoma 87.3% | M14 melanoma 106%

CCCCNc1ccc(Nc2ccccc2)cc1
inactive: NCI-H23 lung 41.7% | NCI-H226 lung 73.3% | NCI-H322M lung 98.3% | HOP-62 NSCLC 106% | NCI-H460 lung 76.7% | NCI-H522 lung 31.2% | A549/ATCC NSCLC 70.1% | 786-0 renal 92.9% | COLO 205 colon 85% | DU-145 prostate 84% | K-562 leukemia 48.9% | MALME-3M melanoma 54.8% | MDA-MB-231 breast 64.4% | RXF 393 renal 83.9% | SF-268 CNS 110% | SF-295 CNS 56.3% | SF-539 CNS 83.8% | UACC-257 melanoma 62.7% | M14 melanoma 87.5%

NC(Cc1ccccc1)C(=O)NC(Cc1ccccc1)C(=O)O (stereo not drawn) (H-Phe-Phe-OH; configuration not given here)
inactive: NCI-H23 lung 97.1% and 105% | NCI-H226 lung 95.6% and 93% | NCI-H322M lung 94.6% and 100% | HOP-62 NSCLC 91.1% and 100% | NCI-H460 lung 104% | HOP-92 NSCLC 97.6% | NCI-H522 lung 87.3% and 99.4% | A549/ATCC NSCLC 90.2% and 101% | 786-0 renal 111% and 104% | COLO 205 colon 107% and 110% | DU-145 prostate 111% and 106% | K-562 leukemia 97.9% and 114% | MALME-3M melanoma 99.4% | MDA-MB-231 breast 115% and 108% | RXF 393 renal 105% | SF-268 CNS 101% and 106% | SF-295 CNS 107% and 99.4% | SF-539 CNS 101% and 92.6% | UACC-257 melanoma 88.2% and 92.8% | M14 melanoma 103% and 97.1%

c1ccc2c(c1)OC1OC2Oc2ccccc21
inactive: NCI-H23 lung 98.3% | NCI-H226 lung 94.3% | NCI-H322M lung 104% | HOP-62 NSCLC 98.8% | NCI-H460 lung 99.4% | NCI-H522 lung 87% | A549/ATCC NSCLC 96.9% | 786-0 renal 100% | COLO 205 colon 107% | DU-145 prostate 113% | K-562 leukemia 96.1% | MALME-3M melanoma 113% | MDA-MB-231 breast 114% | RXF 393 renal 97.1% | SF-268 CNS 99.3% | SF-295 CNS 115% | SF-539 CNS 106% | UACC-257 melanoma 101%

CCOC(=O)c1c(C)cc(=O)oc1C
inactive: NCI-H23 lung 101% | NCI-H226 lung 96.8% | NCI-H322M lung 110% | HOP-62 NSCLC 97.2% | NCI-H460 lung 110% | HOP-92 NSCLC 80.7% | NCI-H522 lung 115% | 786-0 renal 103% | COLO 205 colon 116% | DU-145 prostate 114% | K-562 leukemia 89% | MALME-3M melanoma 87.7% | MDA-MB-231 breast 96.3% | RXF 393 renal 109% | SF-268 CNS 106% | SF-539 CNS 107% | UACC-257 melanoma 101% | M14 melanoma 98%

CC(=O)Nc1ccc(S(N)(=O)=O)cc1
inactive: NCI-H23 lung 100% | NCI-H226 lung 107% and 102% | NCI-H322M lung 113% and 92.5% | HOP-62 NSCLC 89.4% and 103% | NCI-H460 lung 102% and 105% | NCI-H522 lung 98.3% and 80.4% | A549/ATCC NSCLC 96% and 103% | 786-0 renal 97.9% and 94.5% | COLO 205 colon 99.7% and 102% | DU-145 prostate 111% and 113% | K-562 leukemia 102% and 110% | MALME-3M melanoma 109% | MDA-MB-231 breast 102% and 119% | RXF 393 renal 115% | SF-268 CNS 105% and 115% | SF-295 CNS 93.8% and 92.8% | SF-539 CNS 100% and 101% | UACC-257 melanoma 88.6% and 94.9% | M14 melanoma 98.6% and 103%

Cc1ccc(=O)[nH]n1
inactive: NCI-H23 lung 97.8% and 98.7% | NCI-H226 lung 102% and 100% | NCI-H322M lung 104% and 103% | HOP-62 NSCLC 110% and 91.9% | NCI-H460 lung 105% and 107% | NCI-H522 lung 108% and 96.2% | A549/ATCC NSCLC 102% and 91.4% | 786-0 renal 111% | COLO 205 colon 111% and 115% | DU-145 prostate 101% and 116% | K-562 leukemia 99.7% and 97.2% | MALME-3M melanoma 112% and 106% | MDA-MB-231 breast 118% | RXF 393 renal 105% | SF-268 CNS 99.4% and 103% | SF-295 CNS 113% and 101% | SF-539 CNS 110% and 109% | UACC-257 melanoma 101% and 94.1% | M14 melanoma 111% and 110%

O=C(O)/C=C\C(=O)Nc1cccc2ccccc12
inactive: NCI-H23 lung 106% and 91.4% | NCI-H226 lung 90.6% and 107% | NCI-H322M lung 105% and 117% | HOP-62 NSCLC 96% and 104% | NCI-H460 lung 101% and 111% | HOP-92 NSCLC 115% | NCI-H522 lung 79.3% and 100% | A549/ATCC NSCLC 99.9% and 105% | 786-0 renal 113% and 111% | COLO 205 colon 95.4% and 108% | DU-145 prostate 109% and 123% | K-562 leukemia 110% and 94% | MALME-3M melanoma 116% and 119% | MDA-MB-231 breast 85.1% and 107% | RXF 393 renal 113% and 132% | SF-268 CNS 78.6% and 107% | SF-295 CNS 117% and 104% | SF-539 CNS 89.2% and 110% | UACC-257 melanoma 95.1% and 101% | M14 melanoma 99.6% and 96.8%
